PubChem BioAssay AID1159580 (chemical genetic matrix, 2015)
The campaign covered roughly 5,500 compounds. About 2,000 (36%) were called active. Inconclusive results (about 18%) are left out. Rule as the data show it: active = normalized growth mostly below about 0.91 (no sharp cut-off); inconclusive = no clear call, values can overlap the other calls; inactive = mostly above about 0.92. This is one part of the list.

Assay: chemical genetic growth profiling, strain panel (AID 1159580);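 also: tested at 20 µM; growth read once vehicle control cultures reached saturation at 30 °C; 1 = growth at the plate median or of vehicle wells; lower values mean less growth of the strain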
Conditions: growth OD
[1] = S. cerevisiae deletion strains, locus YAL013W, strain DEP1, active compounds read low
[2] = S. cerevisiae deletion strains, locus YDR150W, strain NUM1, active compounds read low
[3] = S. cerevisiae deletion strains, locus YGR078C, strain PAC10, active compounds read low
[4] = S. cerevisiae deletion strains, locus YJR075W, strain HOC1, active compounds read low
[5] = S. cerevisiae deletion strains, locus YMR263W, strain SAP30, active compounds read low
[6] = S. cerevisiae deletion strains, locus YMR307W, strain GAS1, active compounds read low
[7] = S. cerevisiae deletion strains, locus YNL153C, strain GIM3, active compounds read low
[8] = S. cerevisiae deletion strains, locus YNL322C, strain KRE1, active compounds read low
[9] = S. cerevisiae deletion strains, locus YPL055C, strain LGE1, active compounds read low
[10] = S. cerevisiae deletion strains, locus YPL241C, strain CIN2, active compounds read low

Measured: normalized growth

O=c1c2ccccc2nc2n1CCc1c-2[nH]c2ccccc12
inactive: [1] 1.02 | S. cerevisiae deletion strains, locus YAL040C, strain CLN3, active compounds read low 0.981 | S. cerevisiae deletion strains, locus YCL061C, strain MRC1 (second series), active compounds read low 1.01 | [2] 1.01 | S. cerevisiae deletion strains, locus YDR363W, strain ESC2, active compounds read low 1.02 | S. cerevisiae deletion strains, locus YER002W, strain NOP16, active compounds read low 0.996 | [3] 1 | [4] 1.02 | [5] 1.01 | [6] 0.999 | S. cerevisiae deletion strains, locus YNL128W, strain TEP1, active compounds read low 0.964 | [7] 0.928 | S. cerevisiae deletion strains, locus YNL175C, strain NOP13, active compounds read low 0.945 | S. cerevisiae deletion strains, locus YNL197C, strain WHI3, active compounds read low 0.97 | S. cerevisiae deletion strains, locus YNL224C, strain SQS1, active compounds read low 0.982 | [8] 1.02 | S. cerevisiae deletion strains, locus YOR083W, strain WHI5 (second series), active compounds read low 0.906 | [9] 1.02 | [10] 1

COc1ccc(C(=O)CN2CCN(c3cc(C)nc4ccccc34)CC2)cc1
inactive: [1] 1.01 | S. cerevisiae deletion strains, locus YBR229C, strain ROT2, active compounds read low 1.01 | S. cerevisiae deletion strains, locus YCL061C, strain MRC1, active compounds read low 1 | S. cerevisiae deletion strains, locus YDL101C, strain DUN1, active compounds read low 0.968 | S. cerevisiae deletion strains, locus YDL134C, strain PPH21, active compounds read low 0.994 | [2] 0.982 | S. cerevisiae deletion strains, locus YEL061C, strain CIN8, active compounds read low 0.979 | [3] 1 | S. cerevisiae deletion strains, locus YHR030C, strain SLT2, active compounds read low 0.905 | S. cerevisiae deletion strains, locus YHR087W, strain rtc3, active compounds read low 0.994 | S. cerevisiae deletion strains, locus YJL187C, strain SWE1, active compounds read low 1 | S. cerevisiae deletion strains, locus YJR043C, strain POL32, active compounds read low 1 | [4] 1.01 | S. cerevisiae deletion strains, locus YLR039C, strain RIC1, active compounds read low 0.956 | S. cerevisiae deletion strains, locus YLR058C, strain SHM2 (second series), active compounds read low 1.01 | S. cerevisiae deletion strains, locus YLR085C, strain ARP6, active compounds read low 0.987 | S. cerevisiae deletion strains, locus YLR262C, strain YPT6, active compounds read low 0.942 | S. cerevisiae deletion strains, locus YML094W, strain GIM5, active compounds read low 0.957 | S. cerevisiae deletion strains, locus YMR219W, strain ESC1, active compounds read low 0.997 | [5] 1.04 | [6] 1.09 | [7] 1.01 | S. cerevisiae deletion strains, locus YNL298W, strain CLA4 (second series), active compounds read low 0.975 | [8] 0.998 | S. cerevisiae deletion strains, locus YNR030W, strain Alg12, active compounds read low 0.994 | S. cerevisiae deletion strains, locus YOL006C, strain TOP1, active compounds read low 0.995 | [9] 1.01 | [10] 1.05 | S. cerevisiae deletion strains, locus YPR135W, strain CTF4, active compounds read low 0.944 | S. cerevisiae strains, strain wild type, active compounds read low 1
